From PubChem BioAssay (EPA / NIEHS)
Activity calls are given as the source filed them. How the source made its calls: active means hit-call score of the fitted dose curve at least 0.9, where 1 is the maximum; inactive means score below 0.9.

read-out: Apolipoprotein A-V (APOA5) gene, APOA5 (gene 116519); experiment: LTEA_HepaRG_APOA5: Life Technologies and Expression Analysis (LTEA) Assay for Apolipoprotein A-V (APOA5) gene using HepaRG (AID 2283474); details: mRNA level, 48 h; actives raise or lower the signal
Experimental: LTEA_HepaRG is a cell based, multiplexed-readout assay that uses HepaRG, a human liver cell line, with measurements taken at 48 hours after chemical dosing on a 96-well plate.LTEA_HepaRG_APOA5 is one of 102 assay component(s) measured in the LTEA HepaRG cell culture assay. It is a marker of Steatosis.Data from the assay component LTEA_HepaRG_APOA5 was analyzed into 1 endpoint. This assay endpoint, LTEA_HepaRG_APOA5, was analyzed with bidirectional fitting relative to DMSO as the negative control and baseline of activity. Using a type of inducible reporter, measures of mRNA induction for gain or loss-of-signal activity can be used to understand regulation of transcription factor activity. To generalize the intended target to other relatable targets, this assay endpoint is annotated to the apolipoprotein intended target family, where the subfamily is Steatosis.
A total of 1060 chemcials from the ToxCast library were tested in eight-point concentration-response experiments. Cell culture and cytotoxicity assays were conducted at Thermo Fisher Scientific's Custom Services facility (Madison, WI). A single lot of human HepaRG cells (Thermo Fisher Scientific, Frederick, MD) was used for the cell culture experiments. 96-well format collagen type I coated plates of human HepaRG cells were prepared using established methods. Briefly, cryopreserved HepaRG cells were thawed, plated at a density of approximately 100,000 cells/well in HepaRG Thaw, Plate, and General Purpose media (HPRG770, Thermo Fisher Scientific), and incubated for 48 hours. 0.5% DMSO was selected as vehicle control to balance the requisite need of DMSO in HepaRG cultures to maintain differentiation (for example, baseline metabolism, proportions of hepatocytes vs. cholangiocytes), while enabling further hepatic receptor pathway activation (for example, PXR and CAR) in response to chemical exposure. 48 hours after plating, the culture medium was replaced with HepaRG Serum-Free Incudtion Media. Cells were exposed to each test chemical in duplicate and maintained in CO2 incubators for another 48 hours. Chemical plates were thawed to room temperature and 200x concentrations of treatment groups were prepared. 8-point conentration-reponse curves were made with the highest exposure at 100 uM, followed by half-log dilutions, all in 0.5% DMSO. Each test plate contained variouse controls, induction positive controls (1mM phenobarbital), cytotoxicity positive controls ([…] aflatoxin B1), vehicle controls (0.5% DMSO), and total lysis controls (0.5% DMSO). Cell morphology images were taken using an Essen IncuCyte FLR automated microscope, with six 96-well plates imaged in about 24 minutes. Images were captured and exported and JPEG files. Spent culture media was transfered to black-well plates for the LDH assay, and remaining media was sorted at -80 C for later use. Cells were treated with RLT buffer and frozen until shipped for gene expression analysis. Total RNA was isolated from the cell suspension in 75 uL of Buffer RLT (Qiagen, Germantown, MD 20874) by Quintiles/Expression Analysis (Durham, NC) using a custom isolation procedure. Total RNA from each plate well was transferred to a preamplification plate. Fluidigm's 96.96 Dynamic ArrayTM (Fluidigm, Amsterdam, the Netherlands) technology was used for gene expression analyses by quantitative reverse transcription polymerase chain reaction (qRT-PCR, performed by Quintiles/Expression Analysis, Durham, NC)89. Standard TaqManTM Assays (Applied Biosystems/ThermoFisher Scientific, Foster City, CA) were used to assess the expression of 93 genes selected based on their selectivity and sensitivity to important hepatic receptors known to be modulated by environmental chemicals; importance in human hepatocyte functionality; and hepatotoxicity. […]

SMILES	outcome	AC50
C=C(C)C(=O)OCCC(F)(F)C(F)(F)C(F)(F)C(F)(F)C(F)(F)C(F)(F)F	inactive	
OCCC(F)(F)C(F)(F)C(F)(F)C(F)(F)C(F)(F)C(F)(F)C(F)(F)C(F)(F)F	inactive	
CCCCCCCCCCCCc1ccccc1S(=O)(=O)O		80.3 µM (active)
CCc1ccc(CCOc2ccc(CC3SC(=O)NC3=O)cc2)nc1 (stereo not given)		84.6 µM (active)
CC1=C(/C=C/C(C)=C/C=C/C(C)=C/C(=O)O)C(C)(C)CCC1	inactive	
COC(=O)CCCCC(=O)OC	inactive	
O=C(O)Cc1cc(I)c(Oc2cc(I)c(O)c(I)c2)c(I)c1		57.7 µM (active)
CC[C@H](c1ccc(O)cc1)[C@@H](CC)c1ccc(O)cc1	inactive	
CC#C[C@]1(O)CC[C@H]2[C@@H]3CCC4=CC(=O)CCC4=C3[C@@H](c3ccc(N(C)C)cc3)C[C@@]21C		29.7 µM (active)
CC(C)(C)c1ccc(O)c(C(C)(C)C)c1	inactive	
COCC(C)O (stereo not given)	inactive	
c1ccc2c(c1)ccc1ccccc12	inactive	
CCCCCCCCC(=O)O	inactive	
O=[N+]([O-])c1ccc(O)cc1	inactive	
N#C[C@@H]1CC(F)(F)CN1C(=O)CNC1CC2CCC(C1)N2c1ncccn1 (stereo not given in full)	inactive	
Cc1cc(CCN2CCN(c3nsc4ccccc34)CC2)cc2c1NC(=O)CC2(C)C		75.9 µM (active)
CC(C)(C)c1cccc(C(C)(C)C)c1O	inactive	
C[C@@H]1C[C@H]2[C@@H]3CCC4=CC(=O)C=C[C@]4(C)[C@@]3(F)[C@@H](O)C[C@]2(C)[C@@]1(O)C(=O)COP(=O)(O)O	inactive	
Cc1oc(-c2ccccc2)nc1CCOc1ccc(C[C@H](Nc2ccccc2C(=O)c2ccccc2)C(=O)O)cc1	inactive	
CC(C)CCCCCCOC(=O)CCCCC(=O)OCCCCCCC(C)C	inactive	

SMILES	outcome	AC50
CN(C)C=O	inactive	
CCN(CC)CCNc1ccc(CNC=O)c2sc3ccc(OC)cc3c(=O)c12		12.4 µM (active)
c1ccc2c(c1)Cc1ccccc1-2	inactive	
CCOC(=O)CC(O)(CC(=O)OCC)C(=O)OCC	inactive	
CC[C@H](C)[C@@H](C(=O)O)n1sc2ccccc2c1=O	inactive	
CCCCCCCCCCCCCCCS(=O)(=O)Oc1ccccc1	inactive	
Oc1cc2ccccc2c2ccccc12	inactive	
CCCCCCCCCCCCN1CCCC1=O	inactive	
CCCCC(CC)COC(=O)CCCCC(=O)OCC(CC)CCCC (stereo not given)	inactive	
CCCOc1sc(C(=O)N2CCC(c3cc(CN)ccc3F)CC2)c(C)c1Br	inactive	
CCCCCCCC(=O)O	inactive	
CC(C)(C)c1cc(C(C)(C)C)c(O)c(C(C)(C)C)c1	inactive	
OC1CCC(C2CCCCC2)CC1 (stereo not given)	inactive	
CN1CCN(c2ccccc2/C=C2\SCCN(c3ccc(Cl)c(Cl)c3)C2=O)CC1	inactive	
ClC1=C(Cl)C(Cl)(Cl)C(Cl)=C1Cl	inactive	
O=c1c(-c2ccc(O)cc2)coc2cc(O)ccc12	inactive	
O=C(OCCOCCOC(=O)c1ccccc1)c1ccccc1	inactive	
CC(O)CO (stereo not given)	inactive	
Oc1cccc(O)c1	inactive	
OCCC(F)(F)C(F)(F)C(F)(F)C(F)(F)C(F)(F)C(F)(F)F	inactive	
